The record followed here is PubChem BioAssay.

The nature of experiment [1]: inhibitors of TNFa-induced NFkB p65 translocation, primary screen, imaging, HUVEC, MLSMR starter and 10KST1 sets (AID 438;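 active = inhibition above 20% together with a positive visual image hit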;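 also: compound added about 3h40 before a 20 min TNFalpha stimulation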;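 as to inhibition: signal is the nuclear over cytoplasmic p65 intensity ratio per well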). The settings on record: HUVEC TNFa-induced p65 nuclear translocation; cell count: measured here: nuclei count (cytotoxicity indicator), at 2.08 µM; inhibition: at 2 µM, stronger effect = higher value, 0% TNFa-plus-vehicle, 100% no-TNFa wells.
Experiment [2] in a line: inhibitors of mutant huntingtin aggregation, primary screen, imaging, exon1htt(103Q)mCFP cells, high-content imaging (AID 483;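 active = visual image review flags a hit and inhibition of aggregation exceeds 20%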;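 also: compound exposure lasted 3 days before fixation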;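 as to nuclei count: percent of the per-plate median nuclei count of sample wells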). The settings on record: exon1htt(103Q)mCFP cell line, aggregate imaging, at 2 µM; inhibition of aggregation: stronger effect = higher value; nuclei count: measured here: cell count, toxicity.
Experiment [3] can be described thus: inhibitors of E-selectin induction by TNFa, primary screen, imaging, HUVEC, immunofluorescence, MLSMR starter and 10KST1 sets (AID 487;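 active = visually confirmed hit in the image check and inhibition above 20%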;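 as to inhibition: signal is fraction of cell area covered by stained E-selectin grains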;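 as to nuclei count: 100% = median nuclei count of all wells on the same plate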). The settings on record: HUVEC TNFalpha-induced E-selectin immunofluorescence imaging, at 2 µM; inhibition: stronger effect = higher value; nuclei count: measured here: cell number, toxicity.
Experiment [4] in a line: DUSP6 inhibitors restoring Erk phosphorylation by chemical complementation, primary imaging in DUSP6-transfected HeLa (AID 609;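 active = compounds giving at least 50% inhibition in the cell-based MKP-3 phosphatase rescue imaging test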;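 as to inhibition: phospho-Erk level distribution per well compared with pooled transfected vehicle control wells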). The settings on record: HeLa MKP-3 transfected, phospho-Erk imaging KS statistic, at 10 µM, cells stimulated with TPA for 15 min.
The target of experiment [5] is Dual specificity protein phosphatase 6 (Homo sapiens) (UniProt Q16828). The description is as above. Conditions: HeLa MKP-3 transfected, phospho-Erk imaging KS statistic; at 10 µM; stronger effect = higher value; cells stimulated with TPA for 15 min.
The target of experiment [6] is Voltage-gated potassium channel subunit beta-2 (Rattus norvegicus) (UniProt P62483). Put plainly: KvBeta enzyme negative modulators, primary screen, biochemical, NADPH fluorescence (AID 622;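 active = fluorescence slope higher than the sample average by over 3 SD, cut at about -0.22 in these data, passing the limit was not always enough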;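 also: slope of raw intensity against log time taken from 70 to 1610 s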). The settings on record: recombinant KvBeta, 4-cyanobenzaldehyde reduction, at 10 µM, stronger effect = higher value.
The target is the same in experiment [7]. Kind of experiment: KvBeta positive modulators, primary screen, biochemical, NADPH fluorescence (AID 623).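 Also: fluorescence intensity change per second fitted from 20 to 320 s.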 The settings on record: Recombinant KvBeta, NADPH fluorescence decrease slope, 10 min; at 10 µM; stronger effect = lower value.
The target of experiment [8] is Muscarinic acetylcholine receptor M4 (Homo sapiens) (UniProt P08173). Put plainly: compounds altering M4/GIRK thallium flux, either direction, primary screen, M4 allosteric agonist project, cell-based, HEK293 M4/GIRK, BTC-AM (AID 625;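 active = fluorescence slope after compound addition differing from the mean of all tested samples at 99.7% confidence, mostly higher but some lower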;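 also: thallium influx through GIRK channels coupled to M4 in HEK293 cells with BTC-AM dye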). Conditions: at 10 µM, actives lie on both sides.
Experiment [9] in a line: inhibitors of larval lipid processing in zebrafish, primary screen, whole organism, PED6 fluorescence, gall bladder and intestine (AID 686;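 active = a full or partial loss of lipid-probe fluorescence in the fish gall bladder, intestine or both, judged by eye; inactive = no fluorescence loss, or compound toxic to the fish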;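 also: larvae 5 to 7 days old with five fish per well; signal comes from phospholipase A2 cleavage of quenched PED6 carried via bile; overnight exposure to compound and PED6 before scoring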). The settings on record: Zebrafish larvae PED6 lipid processing, fluorescence scoring; screened at 20 µM (by protocol).
Experiment [10] in a line: inhibitors of Chlamydomonas gravitaxis, primary screen, whole organism, Chlamydomonas reinhardtii, WT vs cilia-less mutant, absorbance, 96-well (AID 463189;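 active = inhibition at or above 50% relative to wild type and mutant plate controls; inactive = inhibition below 50%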;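 also: 0% = wild type cc124 cells in DMSO and 100% = ciliumless bld1 mutant cells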). The settings on record: OD600 absorbance, 2 days, at 10 µM, stronger effect = higher value.
Experiment [11] is described as follows: inhibitors of Sendai virus-induced IRF3 signaling, primary screen, TLR/RLR signaling modifier project, cell-based, Sendai virus stimulus, luciferase, 10K MLSCN set (AID 602276;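 active = inhibition at or above 50% at 10 µM; inactive = inhibition below 50%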;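 also: firefly luciferase from ISG56 promoter only with Renilla not read in this screen; 0% = Sendai virus plus DMSO and 100% = medium plus DMSO without virus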). The settings on record: HEK293 RL24 IRF3 luciferase reporter, at 10 µM, stronger effect = higher value. A general note: A reporter such as luciferase makes a cellular process visible.
A short description of experiment [12]: inhibitors of poly I:C-induced TLR3 signaling, primary screen, cell-based, poly I:C stimulus, luciferase, 10K MLSCN set (AID 602277;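 active = inhibition of the reporter signal at or above 50%; inactive = inhibition below 50%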). Conditions: HEK293-TLR3 RL24 IRF3 luciferase reporter, at 10 µM, stronger effect = higher value.
[13] abbreviates: measured here: cell density z-score.
Where [14] appears, read: measured here: nuclear c-Myc green intensity z-score.
The mark [15] stands for this setting: measured here: nuclear pErk red intensity z-score, stronger effect = higher value.

Activity calls are given as the source filed them.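 The calls were made as follows, unless noted: active = NADPH fluorescence slope more negative than the mean of all samples by about 3 SD, 99.7% confidence; inactive = the rest.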

Dual specificity protein phosphatase 6 (Homo sapiens), sequence (Q16828 whole entry, looked up): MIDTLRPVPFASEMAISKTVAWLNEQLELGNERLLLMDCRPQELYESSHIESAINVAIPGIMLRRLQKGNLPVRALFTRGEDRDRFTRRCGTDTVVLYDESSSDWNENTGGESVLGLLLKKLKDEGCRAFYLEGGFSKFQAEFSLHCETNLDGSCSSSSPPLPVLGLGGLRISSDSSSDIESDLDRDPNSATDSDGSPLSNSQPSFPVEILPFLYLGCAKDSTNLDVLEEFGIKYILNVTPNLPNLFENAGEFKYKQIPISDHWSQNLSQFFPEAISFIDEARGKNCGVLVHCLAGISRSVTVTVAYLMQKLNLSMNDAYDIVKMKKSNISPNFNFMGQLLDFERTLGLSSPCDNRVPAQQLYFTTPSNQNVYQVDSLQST
Voltage-gated potassium channel subunit beta-2 (Rattus norvegicus), sequence (P62483 whole entry, looked up): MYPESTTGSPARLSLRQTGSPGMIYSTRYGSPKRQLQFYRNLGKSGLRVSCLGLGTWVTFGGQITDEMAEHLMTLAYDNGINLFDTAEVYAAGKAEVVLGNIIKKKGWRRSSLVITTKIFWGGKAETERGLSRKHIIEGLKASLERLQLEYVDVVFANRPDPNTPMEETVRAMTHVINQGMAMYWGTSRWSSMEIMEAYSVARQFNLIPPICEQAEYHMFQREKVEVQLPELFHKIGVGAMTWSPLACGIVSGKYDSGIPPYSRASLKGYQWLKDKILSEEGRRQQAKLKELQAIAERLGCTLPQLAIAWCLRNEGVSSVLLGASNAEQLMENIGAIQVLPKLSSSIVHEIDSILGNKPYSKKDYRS
Muscarinic acetylcholine receptor M4 (Homo sapiens), sequence (P08173 whole entry, looked up): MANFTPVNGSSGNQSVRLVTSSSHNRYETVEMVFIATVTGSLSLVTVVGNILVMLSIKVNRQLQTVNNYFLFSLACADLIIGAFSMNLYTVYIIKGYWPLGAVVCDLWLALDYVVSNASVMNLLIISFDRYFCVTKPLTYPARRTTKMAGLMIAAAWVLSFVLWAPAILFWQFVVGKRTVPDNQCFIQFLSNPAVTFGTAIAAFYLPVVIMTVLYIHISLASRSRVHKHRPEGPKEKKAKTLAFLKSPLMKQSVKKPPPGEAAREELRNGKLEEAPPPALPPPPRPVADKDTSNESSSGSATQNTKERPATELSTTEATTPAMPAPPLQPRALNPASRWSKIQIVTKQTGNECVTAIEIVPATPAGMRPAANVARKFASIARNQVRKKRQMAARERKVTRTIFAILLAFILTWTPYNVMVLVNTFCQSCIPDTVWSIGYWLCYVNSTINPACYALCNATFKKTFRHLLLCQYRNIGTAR

Turning to `Cc1ccc(/C=N/n2nnnc2N)o1`, the cell count in [1] came to 674. In addition, the inhibition (in general, the drop in the measured response relative to a control, in per cent) is -1.3% (inactive) in experiment [1]; -8.1% (inactive) in experiment [3]; 1.04% (inactive) in experiment [5]; 5.51% (inactive) in experiment [10]; -2.49% (inactive) in experiment [11]; 3.55% (inactive) in experiment [12]. In addition, the inhibition of aggregation in experiment [2] is 3.9% (inactive). Also, the nuclei count in [2] came to 132%; in experiment [3], 133%. For the same compound, the z-score in experiment [4] (setting [13]) is 0.152; in experiment [4] (setting [14]), -0.504; in experiment [4] (setting [15]), 0.0866. Besides, the fluorescence slope in experiment [6] was -0.487 (inactive); in [8] it was 0.00641 (inactive). Moreover, the NADPH fluorescence slope in experiment [7] is -2.1e-05 (inactive). Besides, the result in experiment [9] was inactive.

On to `Cc1nc2sc(C#N)c(N)c2c2c1CCCC2`, for which the cell count in experiment [1] was found to be 603. Besides, the inhibition in experiment [1] is 0.2% (inactive); in [3] it was 0.2% (inactive); in [5], 9.07% (inactive); in experiment [10] it was 3.68% (inactive); in experiment [11] it was -2.92% (inactive); in experiment [12] it was -41.1% (inactive). Besides, the inhibition of aggregation in experiment [2] was -143% (inactive). For the same compound, the figures for the nuclei count in [2] and in [3] were 3.6% and 96.3%, respectively. Also, the z-score in experiment [4] (setting [13]) was -2.36; in experiment [4] (setting [14]), 2.17; in experiment [4] (setting [15]) it was -1.05. The values for the fluorescence slope in [6] and in experiment [8] were -0.0248 (active) and 0.00523 (inactive), respectively. Also, in [7], the NADPH fluorescence slope was -1e-05 (inactive). Besides, the result in experiment [9] was inactive.

As to `COC(=O)CNC(=O)c1c(C)cc(=O)oc1C`, the cell count in [1] was 481. In addition, the inhibition was 1.6% (inactive) in [1]; -34.9% (inactive) in experiment [3]; 19.4% (inactive) in [5]; 28.5% (inactive) in experiment [10]; 5.18% (inactive) in experiment [11]; 12% (inactive) in experiment [12]. Also, the inhibition of aggregation in experiment [2] is 1.6% (inactive). The values for the nuclei count in experiment [2] and in experiment [3] were 110% and 115%, respectively. For the same compound, the z-score in experiment [4] (setting [13]) was 0.439; in experiment [4] (setting [14]) it was -0.128; in experiment [4] (setting [15]) it was -1.37. Moreover, the figures for the fluorescence slope in experiment [6] and in [8] were -0.336 (inactive) and 0.00527 (inactive), respectively. In addition, the NADPH fluorescence slope in [7] was -2.8e-05 (inactive). In addition, in experiment [9], the call was inactive.

For `O=S(=O)(c1ccc2ccccc2c1)N(CC(O)CN1CCOCC1)c1ccccc1` (stereo not given), the cell count in [1] stood at 576. Further, the inhibition was -8.7% (inactive) in experiment [1]; -7.5% (inactive) in [3]; 1.42% (inactive) in experiment [5]; 143% (active) in experiment [10]; 20.7% (inactive) in experiment [11]; 14.9% (inactive) in experiment [12]. The inhibition of aggregation in experiment [2] was -10.4% (inactive). Further, the values for the nuclei count in experiment [2] and in experiment [3] were 113% and 105%, respectively. The z-score was 0.984 in [4] (setting [13]), 1.41 in experiment [4] (setting [14]) and -0.234 in [4] (setting [15]). The fluorescence slope in [6] is -0.344 (inactive); in experiment [8], 0.00503 (inactive). In addition, the NADPH fluorescence slope in [7] was -3.3e-05 (inactive). Further, the compound was called inactive in [9].

For the compound `Cc1c(NC(=O)c2ccc(=O)oc2)c(=O)n(-c2ccccc2)n1C`, the cell count in experiment [1] was 553. In addition, the inhibition was -12.6% (inactive) in experiment [1]; -22.2% (inactive) in experiment [3]; 3.42% (inactive) in experiment [5]; 23.3% (inactive) in [10]; 22.3% (inactive) in experiment [11]; 24.4% (inactive) in experiment [12]. Besides, in experiment [2], the inhibition of aggregation is 1.2% (inactive). Also, the results for the nuclei count in experiment [2] and in [3] were 78.4% and 119%, respectively. The z-score in experiment [4] (setting [13]) was -1.01; in experiment [4] (setting [14]), 0.226; in experiment [4] (setting [15]) it was 0.431. For the same compound, the fluorescence slope in experiment [6] is -0.249 (inactive); in experiment [8], 0.00562 (inactive). In addition, the NADPH fluorescence slope in experiment [7] is -7.6e-06 (inactive). Besides, the compound was called inactive in experiment [9].

Take `Cc1nc2c(o1)CCc1ccccc1C2O` (stereo not given): in [1], the cell count worked out at 606. Moreover, the inhibition in experiment [1] is 3.6% (inactive); in [3] it was -16.2% (inactive); in experiment [5], 15.5% (inactive); in [10] it was 19.1% (inactive); in [11], 2.65% (inactive); in experiment [12], 14.8% (inactive). Further, in experiment [2], the inhibition of aggregation is -5% (inactive). The nuclei count was 106% in [2] and 99.8% in [3]. Further, the z-score in [4] (setting [13]) was 3.05; in [4] (setting [14]), -1.58; in [4] (setting [15]), -1.98. For the same compound, the fluorescence slope was -0.523 (inactive) in [6] and 0.00553 (inactive) in [8]. Moreover, the NADPH fluorescence slope in [7] is -4e-05 (inactive). For the same compound, the compound was called inactive in experiment [9].

With `Cc1ccc(C(=O)/C=C/Nc2cccc(O)c2)cc1`, the cell count in experiment [1] was determined as 368. Also, the inhibition in experiment [1] is -4.7% (inactive); in experiment [3], -0.2% (inactive); in experiment [5], -8.59% (inactive); in experiment [10], 37.3% (inactive); in experiment [11], 5.62% (inactive); in [12], -32.3% (inactive). Further, the inhibition of aggregation in experiment [2] was -12% (inactive). For the same compound, the nuclei count in experiment [2] stood at 106%; in [3], 115%. Besides, the values for the z-score in [4] (setting [13]), in experiment [4] (setting [14]) and in [4] (setting [15]) were -0.411, -0.594 and 0.929, respectively. For the same compound, the fluorescence slope in [6] was -0.467 (inactive); in experiment [8] it was 0.00389 (inactive). The NADPH fluorescence slope in [7] was -0.000129 (inactive). The outcome in experiment [9] was inactive.

For the compound `CC(=Nc1cccc(O)c1)c1sc2ccccc2c1O`, in [1], the cell count is 745. The inhibition in experiment [1] was -2.4% (inactive); in experiment [3] it was -0.7% (inactive); in [5], 13.2% (inactive); in experiment [10] it was -2.68% (inactive); in experiment [11] it was -6% (inactive); in experiment [12], 76.3% (active). The inhibition of aggregation in experiment [2] is -13% (inactive). The nuclei count in experiment [2] came to 96.4%; in experiment [3], 123%. The z-score in experiment [4] (setting [13]) is 0.824; in experiment [4] (setting [14]), 0.631; in experiment [4] (setting [15]), -1.52. Moreover, the figures for the fluorescence slope in experiment [6] and in experiment [8] were -0.303 (inactive) and 0.0088 (inactive), respectively. The NADPH fluorescence slope in [7] was -6.7e-05 (inactive). Also, the outcome in experiment [9] is “inactive; toxic”.

`COCc1cc(=O)[nH]c(Nc2nc3ccccc3o2)n1`: in [1], the cell count amounted to 597. Also, the inhibition was -4.5% (inactive) in [1]; -16% (inactive) in [3]; -2.09% (inactive) in experiment [5]; 4.61% (inactive) in experiment [10]; -29.5% (inactive) in experiment [11]; -80.2% (inactive) in experiment [12]. Further, in experiment [2], the inhibition of aggregation was 5.2% (inactive). Also, the figures for the nuclei count in experiment [2] and in experiment [3] were 87.4% and 95.2%, respectively. Also, the z-score in [4] (setting [13]) is 0.0739; in experiment [4] (setting [14]) it was -1.45; in experiment [4] (setting [15]), -0.93. The fluorescence slope in experiment [6] was -0.469 (inactive); in [8], 0.00519 (inactive). For the same compound, the NADPH fluorescence slope in experiment [7] is -5.1e-05 (inactive). The outcome in experiment [9] was inactive.

`Cn1c(=O)c2c(nc(Br)n2CCSc2ncccn2)n(C)c1=O`: the cell count in [1] is 606. In addition, the inhibition in experiment [1] was -12.8% (inactive); in [3] it was -13.4% (inactive); in experiment [5], 21.4% (inactive); in experiment [10], 36.1% (inactive); in experiment [11] it was 5.45% (inactive); in [12], 6.81% (inactive). The inhibition of aggregation in [2] is 5.2% (inactive). Further, the nuclei count in experiment [2] came out at 103%; in experiment [3], 150%. Also, the z-score is 0.427 in experiment [4] (setting [13]), -0.0194 in experiment [4] (setting [14]) and -1.04 in experiment [4] (setting [15]). For the same compound, the fluorescence slope in experiment [6] was -0.364 (inactive); in experiment [8], 0.00613 (inactive). The NADPH fluorescence slope in [7] is -1.4e-05 (inactive). In addition, the compound was called inactive in [9].
